Reference: article PMC4336329 (PLoS ONE, 2015)
Among all 310,000 compounds or so, about 14,000 (4.5%) showed an effect of 50% or more. The effect is printed as a negative number. This excerpt belongs to a sample that is enriched for strong results.

Each compound was assayed against human ether-à-go-go-related gene (hERG) potassium channel (human, UniProt Q12809) (assay: primary screen, population patch clamp on CHO cells stably expressing hERG; higher = less effect of the substance).
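Further: peak tail current of the secondary pulse compared with the same well before compound.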

Sequence of human ether-à-go-go-related gene (hERG) potassium channel (Q12809 whole entry, looked up): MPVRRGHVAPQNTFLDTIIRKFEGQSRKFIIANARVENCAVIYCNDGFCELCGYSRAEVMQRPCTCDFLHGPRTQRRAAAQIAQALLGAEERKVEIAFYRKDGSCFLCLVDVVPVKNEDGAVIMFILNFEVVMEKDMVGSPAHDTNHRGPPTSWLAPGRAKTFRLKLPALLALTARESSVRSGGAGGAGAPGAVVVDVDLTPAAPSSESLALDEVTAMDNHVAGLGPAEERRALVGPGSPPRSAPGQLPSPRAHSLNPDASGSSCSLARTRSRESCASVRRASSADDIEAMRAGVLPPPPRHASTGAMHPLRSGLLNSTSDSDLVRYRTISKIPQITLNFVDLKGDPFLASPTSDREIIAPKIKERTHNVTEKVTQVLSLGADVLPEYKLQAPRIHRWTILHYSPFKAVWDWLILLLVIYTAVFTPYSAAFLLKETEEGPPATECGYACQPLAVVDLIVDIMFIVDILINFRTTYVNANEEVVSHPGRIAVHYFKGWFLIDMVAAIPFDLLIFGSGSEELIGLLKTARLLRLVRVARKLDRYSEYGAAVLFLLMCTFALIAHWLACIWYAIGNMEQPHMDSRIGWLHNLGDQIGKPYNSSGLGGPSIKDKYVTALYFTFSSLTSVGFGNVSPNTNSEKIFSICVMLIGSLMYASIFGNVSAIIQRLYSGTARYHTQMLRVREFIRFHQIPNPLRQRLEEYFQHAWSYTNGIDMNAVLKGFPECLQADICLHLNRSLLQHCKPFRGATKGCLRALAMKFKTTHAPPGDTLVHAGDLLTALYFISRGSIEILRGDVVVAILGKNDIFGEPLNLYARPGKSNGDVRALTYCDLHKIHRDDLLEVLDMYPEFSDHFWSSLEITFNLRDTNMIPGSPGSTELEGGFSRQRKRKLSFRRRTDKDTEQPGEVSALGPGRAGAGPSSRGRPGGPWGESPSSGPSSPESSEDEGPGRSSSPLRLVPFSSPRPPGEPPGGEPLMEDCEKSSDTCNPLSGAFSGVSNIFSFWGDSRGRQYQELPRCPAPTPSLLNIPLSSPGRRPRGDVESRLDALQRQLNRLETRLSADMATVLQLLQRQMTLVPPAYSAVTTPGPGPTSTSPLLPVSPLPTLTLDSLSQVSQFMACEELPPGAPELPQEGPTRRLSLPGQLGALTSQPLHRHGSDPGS

Row | SMILES | hERG current change (%, negative = inhibition) at 10uM [%]
1 | CCOC(=O)C1(Cc2ccc(Cl)cc2)CCN(C(=O)c2sc(C)nc2C)CC1 | -52.9
2 | CC(=O)Nc1nnc(COc2ccc(Cl)cc2)s1 | 30.7
3 | O=c1c2ccccc2nc(-c2ccccc2)n1CCCN1CCOCC1 | -20.4
4 | COC(=O)CN(C#N)c1nc(NCc2ccccc2)nc(OC)n1 | -1.33
5 | O=C(c1cccc([N+](=O)[O-])c1)N1CCN(S(=O)(=O)N2CCCCC2)CC1 | -15.2
6 | COP(=O)(OC)C(Nc1ccccn1)c1ccccc1 (stereo not shown) | 26.6
7 | O=C(c1cc2cc(Br)ccc2[nH]1)N1CCc2ccccc21 | 14
8 | CCN(C(=O)COC(=O)c1ccccc1Nc1cccc(C)c1C)C1CCS(=O)(=O)C1 (stereo not shown) | 2.59
9 | C#CCOCCOCCOCCNc1nc(N2CCN(C(=O)[C@H](CCC(=O)O)n3cc(C(N)Cc4ccc(O)cc4)nn3)CC2)nc(N2CCN(C(=O)[C@H](Cc3cc4ccccc4[nH]3)n3cc(C(N)[C@H](C)CC)nn3)CC2)n1.Cl (stereo partly shown) | 5.43
10 | COc1ccc(-c2noc(CSc3nc(N)cc(=O)[nH]3)n2)cc1 | 0.145
11 | COc1ccc(C2SCC(=O)N2C)cc1 (stereo not shown) | 1.55
12 | CS(=O)(=O)Oc1ccc(/C=C2\C(=N)N3N=C(CC(=O)N4CCOCC4)SC3=NC2=O)cc1Cl | -2.27
13 | Cc1cc(C(=O)C(=O)N(C)C)c(C)n1-c1ccc(Cl)c(Cl)c1 | -28.9
14 | CCOc1ccc(NC(=O)CSc2nncn2C)cc1 | 18.7
15 | COc1ccc(C(=O)CC(=O)C(=O)Nc2ccc(Cl)cc2)cc1 | 7.74
16 | Cc1ccc(C(=O)O)cc1S(=O)(=O)N1CCC(C(=O)O)CC1 | -4.77
17 | O=C(O)CCN1C(=O)CC(N2C(=O)/C(=C/c3ccc(Cl)cc3)SC2=S)C1=O (stereo not shown) | 18.8
18 | CCCCn1c(SCc2ncc(-c3ccccc3)o2)nc2cc(S(N)(=O)=O)ccc21 | -50.5
19 | CCOc1ccc(N/C=C/C(=O)c2ccc(OC)cc2)c([N+](=O)[O-])c1 | 24.5
20 | COC(=O)C1=C(c2ccccc2)C[C@@H]2CC[C@H]1N2C(=O)NCCCOC(C)C | 0.331
21 | Cn1c(CC(=O)NNC(=O)c2ccc(F)cc2F)nc2ccccc21 | -7.56
22 | O=C(CSc1nnc(C2CCCCC2)o1)Nc1ccccc1Cl | -11.5
23 | COC(=O)c1c(SCc2cccc3ccccc23)nc(=O)[nH]c1C | 7.87
24 | COc1cc(OC)cc(-c2c(C#Cc3ccsc3)c3cc(-c4ccc5c(c4)OCCO5)ccc3n2C)c1 | 7.37
25 | COc1ccccc1CNC(=O)c1oc2ccc(S(=O)(=O)N3CCCC3)cc2c1C | -4.46

Row | SMILES | hERG current change (%, negative = inhibition) at 10uM [%]
26 | CCc1ccc(-c2cc3c(=O)n(CC(=O)NCCCN4CCN(C)CC4)ncn3n2)cc1 | -4.24
27 | C#CCOCCOCCOCCNc1nc(N2CCN(C(=O)CCCCCCCCCCNC(=O)Cn3cc(C[C@@H](C)O)nn3)CC2)nc(N2CCN(C(=O)CCCCCCCCCCNC(=O)[C@@H](CCSC)n3cc(CCO)nn3)CC2)n1 | 10.1
28 | CSc1sc(-c2nnc(SCC(=O)Nc3ccccc3)n2C)c2c1C=CCC2 | -2.35
29 | Cc1c(C(=O)NCc2ccccc2CN2CCCC2)oc2c(F)cccc12 | -70.5
30 | CCN1CCN(c2nc3c(C)cccn3c(=O)c2/C=C(\C#N)S(=O)(=O)c2ccc(C)cc2)CC1 | -62.9
31 | COc1ccc(OCC#CCN2CCC(C)CC2)cc1.O=C(O)C(=O)O | -11.4
32 | CCCc1cc(N2CCCC(C(=O)NCC)C2)n2ncnc2n1 (stereo not shown) | -27.3
33 | COc1ccc(/C=C/c2cc[n+](C(=O)Cc3ccccc3)cc2)cc1.[Cl-] | -51.2
34 | CCOC(=O)c1sc2nc(C)nc(NCc3ccc(Cl)cc3)c2c1C | -80.6
35 | COc1ccc(NC(=O)CCC(=O)c2ccc(C(C)C)cc2)cc1 | 27.7
36 | CCN1CCN(C2=C(NS(=O)(=O)c3ccc(C)cc3)C(=O)c3ccccc3C2=O)CC1 | -57.1
37 | Cc1ccc(S(=O)(=O)N(C)c2ccccc2)cc1 | -11.8
38 | O=C(C1=C[C@H](c2ccc(C(F)(F)F)cc2)C[C@H](OCCCCO)O1)N1CCOCC1 | -23.7
39 | COC(=O)CCC(=O)OC1(C)C(=O)C2=CN(Cc3ccc(OC)cc3)C(c3ccc(OC)cc3)=CC2=C(Br)C1=O (stereo not shown) | -58.7
40 | O=C1c2ccccc2C(=O)N1C(CO)C(O)c1ccc([N+](=O)[O-])cc1 (stereo not shown) | -5.29
41 | O=C(N/N=C/c1ccc(Cl)cc1Cl)c1cccc(F)c1 | -10.5
42 | O=C(NCC(O)c1ccc([N+](=O)[O-])cc1)C(c1ccccc1)c1ccccc1 (stereo not shown) | -46.2
43 | COc1ccc(NC(=O)c2ccccc2NC(=O)CSc2ccc(Cl)cc2)cc1 | 3.21
44 | Cc1ccc(S(=O)(=O)CCC(=O)N2CCN(c3ccc(Cl)cc3)CC2)cc1 | -23.8
45 | Cc1sc2ncnc(N3CCC(C(=O)NNC(=O)COc4ccccc4F)CC3)c2c1C | -57
46 | COc1ccccc1CNC(=O)COC(=O)c1cc(=O)[nH]c2ccccc12 | 1.03
47 | O=C(NCC1(N2CCCCC2)CCCCC1)c1cccc(S(=O)(=O)Nc2ccc(F)cc2)c1 | -64
48 | COc1ccc2oc(C(=O)NCc3ccccc3CN3CCCC3)c(C)c2c1 | -66.1
49 | Cc1ccccc1-c1ncc(CN2CCN(C3CCCCC3)C(CCO)C2)cn1 (stereo not shown) | -17.4
